High-throughput results (PubChem BioAssay)
A selection: hits, their analogues and other compounds. The true share with any hit is near 6.5%.
VACV mCherry inh: qHTS for Stage-Specific Inhibitors of Vaccinia Orthopoxvirus: mCherry Reporter Primary qHTS; Vaccinia virus mCherry reporter infection, fluorescence; Potency, µM (highest dose often 36.5 µM), inactives show at the top dose activity change, negative = inhibition, hits mostly inhibitors; actives 0.63% (n = 310,000); AID 720579, 2013; calls by dose curve; tested in A549 cells; also: potency is read from the fitted curve at half-maximal effect; nearly all actives have a fitted effect of over 35% in size
VACV Venus inh: qHTS for Stage-Specific Inhibitors of Vaccinia Orthopoxvirus: Venus Reporter Primary qHTS; Vaccinia virus Venus reporter expression, fluorescence; Potency, µM (series often up to 36.5 µM), for inactives: top-dose activity change, negative = inhibition, actives largely listed as inhibitors; actives 0.46% (n = 330,000); calls by dose curve; tested in A549 cells; also: potency is read from the fitted curve at half-maximal effect; nearly all actives have a fitted effect of over 30% in size
Lassa entry inh: qHTS for Inhibitors of binding or entry into cells for Lassa Virus; actives 1.2% (n = 300,000); Lassa virus pseudotype entry inhibition, cell reporter; Potency, µM (series often up to 37.9 µM), inactives show at the highest dose activity change, negative = inhibition, usual class: inhibitors; calls by dose curve; tested in HEK293 cells; also: potency is read from the fitted curve at half-maximal effect; nearly all actives have a fitted effect of over 50% in size
FMDV inh: High Throughput Screening for Foot and Mouth Disease Virus Antivirals; FMDV antiviral cell-based qHTS; Potency, µM (top dose mostly 57.9 µM), for inactives: top-dose activity change, negative = inhibition, usual class: inhibitors; actives 1.2% (n = 410,000); calls by dose curve; tested in HEK293T cells; also: read-out not given here; potency is read from the fitted curve at half-maximal effect; nearly all actives have a fitted effect of over 45% in size
HCMV inh: qHTS Assay for inhibitors of the human cytomegalovirus (HCMV) | HFF cells, HCMV-luciferase reporter, 72 h; stronger effect = lower value | activity change, negative = inhibition, % at 57.5 µM | actives 4.5% (n = 410,000); in the data active = activity change below about -60%; inconclusive = no clear call, values can overlap the other calls; inactive = above about -39%
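Cell-based, HFFs, 1000 cells/well, 16 h 37C; cpds in DMSO + HCMV-luc, MOI 1 PFU/cell; 72 h 37C; OneGlo luminescence after 5 min RT; norm. to buffer vs Salinomycin 10uM.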
Marburg entry inh: qHTS for inhibitors of binding or entry into cells for Marburg Virus; Marburg virus pseudotyped entry inhibition, cell reporter; Potency, µM (top dose mostly 37.8 µM), inactives show at the highest dose activity change, negative = inhibition, usual class: inhibitors; AID 540276, 2011; actives 1.8% (n = 300,000); calls by dose curve; tested in HEK293 cells; also: potency is read from the fitted curve at half-maximal effect
Starred values were filed as active, the others as inactive; i = inactive; u = inconclusive; x = no result given; + = active, no number; ! = not active in a repeat; [ ] = another dose, or the depositor's remark. % is scaled to controls: 0 for no effect and ±100 for the full control effect.

SMILES	VACV mCherry inh	VACV Venus inh	Lassa entry inh	FMDV inh	HCMV inh	Marburg entry inh
CSc1cccc(NC(=O)COc2ccccc2)c1	-24%	-21%	19%	45%	-80*	2%
CN(C)CCC=C1c2ccccc2C=Cc2ccccc21	-9%	-16%	8.2µM*	-26%	14	6.5µM*
CCOC(=O)c1c(C)c(-c2ccccc2)n(CC(=O)Nc2cc(C)ccc2OC)c1C	-10%	-11%	x	-15%	0	12%[46.1 µM]
CC(C)OP(=O)(OC(C)C)C(Nc1cccc(C(=O)O)c1)c1ccccc1 (configuration not stated)	-10%	-18%	8%	8.9µM*	-28	-5%[46.1 µM]
CNc1nc(C(=O)O)nc(N2CCOCC2)n1	-9%	-2%	-2%	2%	-105*	0%
COC(=O)C1=C(C(=O)OC)C(C(=O)OC)C(C(=O)OC)C(C(=O)OC)(C(=O)OC)C(C(=O)OC)=C1C(=O)OC (configuration not stated)	u	u	u	40µM*	11	u
CCN(CC)c1ccc(/C=N/Nc2nc(C)cc(=O)[nH]2)c(O)c1	0.89µM*	u	0.82µM*	15%	-98*	0.52µM*
O=S(=O)(NC1CC1)c1ccc(S(=O)(=O)N2CCc3ccccc32)cc1	-24%	-21%	-23%	u	-81*	-25%
COc1ccc(C=C(C#N)C(=O)c2ccccc2)cc1	-1%	-10%	x	-15%	42	x
CCc1cnc2c(c1SCCC(C)C)c(=O)n(C)c(=O)n2C	-10%	-9%	u	-14%	0	x
Cc1ccc(/C(=N\O)c2oc3c(C)c4oc(=O)cc(C)c4cc3c2C)cc1	u	u	0.37µM*	u	-2	2.9µM*
O=S1(=O)C=C(SCCN2CCCCC2)c2ccccc21	-29%	-11%	1%	1%	-20	-3%
Cc1ccc(C)c(OCC(=O)N/N=C/c2c(C)nn(-c3ccccc3)c2Cl)c1C	i	-11%	u	-17%	-68*	11%
CCN(CC)S(=O)(=O)c1cccc(C(=O)N/N=C/c2cccc(O)c2O)c1	10µM*	u	13µM*	-5%	-24	u
O=C(COc1cccc(Cl)c1)Nc1nc(-c2ccc(S(=O)(=O)N3CCOCC3)cc2)cs1	-10%	-29%	u	u	u	u
Cc1cccc(-n2ncc3c2CCCC3NC(=O)CCN2CCCO2)c1C (configuration not stated)	-20%	-15%	u	0%	-76*	u
CC(=O)OC1CC[C@]2(C)C(CCC3C2CC[C@]2(C)C(C4=CC(=O)OC4)C(OC(C)=O)CC32O)C1 (some centres not stated)	1µM*	1.1µM*	x	u	x	x
FC(F)(F)c1ccccc1NC1=NCCCS1	13%	1%	23%	-11%	-63*	-22%[46.1 µM]
N#Cc1ccccc1Cn1cc(C(=O)c2cccs2)c2ccccc21	i	-20%	-5%	-26%	-81*	2%[46.1 µM]
Cn1nccc1C(=O)Nc1ccc(Cl)cc1	0%	-8%	9%	x	17	3%
Cn1c(=O)c2c(ncn2CC(=O)Nc2nc(-c3ccccc3Cl)cs2)n(C)c1=O	x	x	u	13µM*	-60*	u
COc1ccc(CCNC(=O)C(=O)NCC2OCCN2S(=O)(=O)c2ccccc2)cc1OC (configuration not stated)	-14%	-19%	x	-21%	-27	x
COc1cc(/C=C2\C(=O)ON=C2c2ccccc2)cc(Cl)c1O	14%	40%	2%	7.1µM*	20	-4%[46.1 µM]
COC(=O)[C@@]1(Cc2ccc(F)cc2)[C@H]2c3cc(C(=O)N(C)C)n(CCF)c3C[C@H]2CN1C(=O)c1ccccc1	-13%	-12%	x	-17%	-35	x
Cc1cc(S(=O)(=O)c2ccc([N+](=O)[O-])cn2)ccc1Br	-3%	-21%	u	8.9µM*	-98*	10µM*
SMILES	VACV mCherry inh	VACV Venus inh	Lassa entry inh	FMDV inh	HCMV inh	Marburg entry inh
O=C(c1ccc2c(=O)n(CCc3ccccc3)c(=O)[nH]c2c1)N1CCN(c2ccc(F)cc2)CC1	u	0%	u	11µM*	-38	u
Nc1nonc1-n1nnc(C(=O)N/N=C/c2cc(Br)cs2)c1-c1ccccc1	-28%	-21%	-19%[46.1 µM]	-22%	-69*	5.6µM*
Cc1cc(C)c(C#N)c(SCc2ccccc2)n1	x	-10%	0%	-13%	-3	4%
CCO[C@H]1[C@H](NC(=O)c2cccnc2)c2ccccc2C12CCN(C(=O)c1cc(C)n(C)n1)CC2	-14%	-7%	x	4%	x	x
Cc1ccc2occ(/C=N/NC(=O)c3ccc(Cl)cc3)c(=O)c2c1	-16%	-3%	0%	-17%	-65*	11%
COc1ccc(C(=O)NCC2Cc3c(F)ccc(-c4nc(C)cnc4C)c3O2)cc1F (configuration not stated)	-6%	2%	x	-5%	x	x
CNC(=O)COC(=O)c1ccc(NC(=O)CC#N)cc1	i	-10%	u	7%	-101*	-4%
O=c1c2cc(NC(=S)NC3CCCCC3)ccc2nc2n1CCCCC2	-12%	-14%	11%[46.1 µM]	-27%	-80*	-29%[46.1 µM]
Cc1ccc2nc(NC(=O)c3ccc(S(=O)(=O)N4CCCc5ccccc54)cc3)sc2c1	-22%	-16%	u	u	-90*!	u
COc1cc(C2NC(=O)C(C#N)=C(S)N2c2ccc(C)cc2)ccc1OC(C)C (configuration not stated)	-14%	-16%	3%	9%	9	4%
C[C@H]1CC[C@H]2C(=O)N(Cc3ccc(Cl)cc3)C[C@H](O)CN2[C@H]1c1ccc(Br)cc1	x	x	x	x	x	-2%[14.2 µM]
CCOC(=O)C1C=CN=C1C (configuration not stated)	x	x	x	x	x	14%
CC1CCN(CCCCOc2ccc(Cl)cc2)CC1	0%	-22%	6%[46.1 µM]	-9%	x	7.9µM*
CC(C)=C1SC(N2CCN(c3ccc(Cl)cc3)CC2)=NC1=O	-23%	-15%	-3%	-14%	-75*	u
Cc1cn2c(=O)cc(COc3cccc(NC(=O)c4ccccc4C)c3)nc2s1	-11%	-4%	-1%[46.1 µM]	-13%	-69*	-1%[46.1 µM]
CCN1c2ccccc2-c2nc(SCC(=O)Nc3c(C)cc(C)cc3C)ncc2S1(=O)=O	-26%	-16%	-22%[46.1 µM]	8%	-14	x
CC(C)(C)c1ccc(S(=O)(=O)N2CCC(c3ccncc3)CC2)cc1	u	-29%	u	u	-83*	x
